About 79,000 compounds went through this panel and 15% of them were active in at least one assay; those are over-represented in the sample as a whole. Activity calls are given as the source filed them. Cut-off read from the data, not from the text of the source: active = growth inhibition above about 70%; inactive = the rest.
How the values were obtained:
[1] = NCI Yeast Anticancer Drug Screen. Data for the rad52 strain (AID 147);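 note: 0% = growth of vehicle-treated control cultures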; conditions: S. cerevisiae rad52 mutant growth inhibition, hits give high values
Summary of the method: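 DNA repair-defective yeast; compound exposure; growth scored against vehicle controls.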

[2] = NCI Yeast Anticancer Drug Screen. Data for the wt1 strain (AID 149);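 note: 0% = growth of vehicle-treated wt1 cultures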; conditions: S. cerevisiae wt1 strain (SPY 50644) growth inhibition, hits give high values
Summary of the method: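 Each compound is tested on wt1 yeast and the loss of growth versus vehicle gives the inhibition value.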

[3] = NCI Yeast Anticancer Drug Screen. Data for the rad50EPP+ strain (AID 151);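 note: 0% = growth of vehicle-treated control cultures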; conditions: S. cerevisiae rad50 mutant strain, hits give high values
Summary of the method: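 rad50EPP+ yeast treated with test compounds. Readout: growth vs vehicle control.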

[4] = NCI Yeast Anticancer Drug Screen. Data for the mgt1 strain (AID 153); conditions: S. cerevisiae mgt1 mutant growth inhibition, hits give high values
Summary of the method: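 Growth inhibition relative to vehicle controls was scored for the mgt1 yeast strain after compound exposure.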

[5] = NCI Yeast Anticancer Drug Screen. Data for the rad50 strain (AID 155);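 note: 0% = growth of vehicle-only cultures of the same strain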; conditions: S. cerevisiae rad50 strain growth inhibition, hits give high values
Summary of the method: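 Vehicle-treated cultures provide the reference for the growth inhibition reported for compound-exposed, repair-deficient yeast.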

[6] = NCI Yeast Anticancer Drug Screen. Data for the mec2-1 strain (AID 157); conditions: S. cerevisiae mec2-1 strain, hits give high values
Summary of the method: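 Growth inhibition is read against vehicle-treated controls after compound exposure of the mec2-1 yeast strain, which is defective in DNA damage repair or cell cycle control.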

[7] = NCI Yeast Anticancer Drug Screen. Data for the rad14 strain (AID 159);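 note: 0% = growth of vehicle-treated control cultures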; conditions: S. cerevisiae rad14 strain growth inhibition, hits give high values
Summary of the method: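 Inhibition of growth is reported for a repair-deficient yeast mutant following compound treatment, calculated relative to cultures that received vehicle.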

[8] = NCI Yeast Anticancer Drug Screen. Data for the sgs1 mgt1 strain (AID 161);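 note: 0% = growth of cultures given vehicle only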; conditions: S. cerevisiae sgs1 mgt1 strain, hits give high values
Summary of the method: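 Yeast cells carrying a defined DNA-repair defect were exposed to test compounds. Growth inhibition was measured relative to vehicle-treated controls.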

[9] = NCI Yeast Anticancer Drug Screen. Data for the CLN2oe strain (AID 163);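 note: 0% = growth of vehicle-only control cultures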; conditions: S. cerevisiae CLN2oe strain, hits give high values
Summary of the method: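 Compound-treated yeast; growth vs vehicle ctrl = % inhibition. Genetically altered strain (cell-cycle control).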

[10] = NCI Yeast Anticancer Drug Screen. Data for the cln2 rad14 strain (AID 165);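 note: 0% = growth equal to vehicle treated cultures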; conditions: S. cerevisiae cln2 rad14 strain, hits give high values
Summary of the method: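 Growth inhibition, relative to vehicle-treated controls, is the read-out. The test organism is a yeast strain with defined genetic alterations, cln2 rad14.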

[11] = NCI Yeast Anticancer Drug Screen. Data for the bub3 strain (AID 167); conditions: S. cerevisiae bub3 mutant strain, hits give high values
Summary of the method: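 Mutant yeast screening strain plus compound; vehicle-treated cultures serve as the 0% inhibition reference.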

[12] = NCI Yeast Anticancer Drug Screen. Data for the wt2 strain (AID 169); conditions: S. cerevisiae wt2 strain growth inhibition, hits give high values
Summary of the method: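 Compound exposure of yeast; growth compared with vehicle controls; inhibition reported.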

[13] = NCI Yeast Anticancer Drug Screen. Data for the mlh1 strain (AID 171);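 note: 0% = growth of vehicle-treated control cultures of the same strain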; conditions: S. cerevisiae mlh1 strain growth inhibition, hits give high values
Summary of the method: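 Compounds are applied to a genetically altered yeast strain, and its growth is compared with that of vehicle-treated cultures to give percent inhibition.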

[14] = NCI Yeast Anticancer Drug Screen. Data for the sgs1 strain (AID 173);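 note: 0% = growth of vehicle-only control cultures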; conditions: S. cerevisiae sgs1 mutant, hits give high values
Summary of the method: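 Compounds applied to genetically altered yeast; growth compared with vehicle-treated cultures to give % inhibition.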

[15] = NCI Yeast Anticancer Drug Screen. Data for the mlh1 rad18 strain (AID 175); conditions: S. cerevisiae mlh1 rad18 strain growth inhibition, hits give high values
Summary of the method: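 Cells of a genetically altered yeast strain, deficient in DNA damage repair, were treated with compound. Their growth was then compared with that of vehicle-treated cultures to give inhibition.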

[16] = NCI Yeast Anticancer Drug Screen. Data for the rad18 strain (AID 177); conditions: S. cerevisiae rad18 mutant growth inhibition, hits give high values
Summary of the method: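 Compounds are applied to a repair-deficient yeast strain, and growth is compared with that of vehicle-treated cultures to give percent inhibition.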

[17] = at 5.0 µM (retest, dose inferred, filed as 0.5)
[18] = at 50.0 µM (retest, dose inferred, filed as 5.0)

Measured: growth inhibition

CCCC(=O)Oc1c(C)cc([N+](=O)[O-])cc1[N+](=O)[O-]
active: [1]; at 11.0 µM 99% | [1]; at 33.0 µM 97% | [1]; at 100.0 µM 99% | [2]; at 11.0 µM 98% | [2]; at 33.0 µM 99% | [2]; at 100.0 µM 99% | [3]; at 3.7 µM 77% | [3]; at 11.0 µM 94% | [3]; at 33.0 µM 99% | [3]; at 100.0 µM 99% | [4]; at 33.0 µM 99% | [4]; at 100.0 µM 86% | [5]; at 11.0 µM 98% | [5]; at 33.0 µM 99% | [5]; [18] 99% | [5]; at 50.0 µM 99.4% | [5]; at 100.0 µM 99% | [6]; at 11.0 µM 99% | [6]; at 33.0 µM 99% | [6]; [18] 100% | [6]; at 50.0 µM 99.3% | [6]; at 100.0 µM 99% | [7]; at 11.0 µM 96% | [7]; at 33.0 µM 99% | [7]; at 100.0 µM 99% | [8]; [18] 99% | [8]; at 50.0 µM 99.4% | [9]; at 11.0 µM 94% | [9]; at 33.0 µM 99% | [9]; at 100.0 µM 99% | [10]; [18] 97% | [10]; at 50.0 µM 93.5% | [11]; at 11.0 µM 98% | [11]; at 33.0 µM 99% | [11]; [18] 99% | [11]; at 50.0 µM 99.5% | [11]; at 100.0 µM 99% | [12]; at 11.0 µM 98% | [12]; at 33.0 µM 99% | [12]; at 100.0 µM 99% | [13]; at 11.0 µM 99% | [13]; at 33.0 µM 99% | [13]; at 100.0 µM 99% | [14]; at 11.0 µM 99% | [14]; at 33.0 µM 99% | [14]; at 100.0 µM 99% | [15]; [18] 99% | [15]; at 50.0 µM 99.1% | [16]; at 11.0 µM 98% | [16]; at 33.0 µM 99% | [16]; at 100.0 µM 99%
inactive: [1]; at 1.2 µM 4% | [1]; at 3.7 µM 26% | [2]; at 1.2 µM 1% | [2]; at 3.7 µM 0% | [3]; at 1.2 µM 35% | [4]; at 1.2 µM 3% | [4]; at 3.7 µM 11% | [4]; at 11.0 µM 56% | [5]; at 1.2 µM 4% | [5]; at 3.7 µM 25% | [5]; [17] 14% | [6]; at 1.2 µM -1% | [6]; at 3.7 µM 21% | [6]; [17] 33% | [7]; at 1.2 µM 1% | [7]; at 3.7 µM 14% | [8]; [17] 39% | [9]; at 1.2 µM -11% | [9]; at 3.7 µM -2% | [10]; [17] -1% | [11]; at 1.2 µM 12% | [11]; at 3.7 µM 42% | [11]; [17] 40% | [12]; at 1.2 µM 2% | [12]; at 3.7 µM 4% | [13]; at 1.2 µM 2% | [13]; at 3.7 µM 12% | [14]; at 1.2 µM 5% | [14]; at 3.7 µM 27% | [15]; [17] 18% | [16]; at 1.2 µM 5% | [16]; at 3.7 µM 20%

Source: PubChem BioAssay (NCI)
